Laboratory results published in PubChem BioAssay (NCATS).
Results filed as inconclusive are left out. A call without a number means that no potency is given here. Unmarked numbers belong to inactive results. Activity calls are given as the source filed them. The call rests on the fitted dose curve; in most records, active means well fitted inhibition curve with a large enough effect in the repeat runs; inconclusive means weak or mixed curves; inactive means no such curve, though single readings can be large or run the other way. *1 amine or outer side, *2 acyl side, *3 side chain or, on linkers, in order; H or OH if unused. Where a SMILES comes first, the peptide text is derived from it. Bridges are numbered along the chain shown (N, C = ends). [ ]: non-standard residue; d: D form. The star is where a group is joined. ξ: configuration not given here. X10 = NC1=NCCC(C(N[*:1])C(=O)[*:2])N1; ΔAla(3-NHCONH2) = NC(=O)NC=C(N)C(=O)O; ξβ3hOrn = NCCCC(N)CC(=O)*; Dap = NC[CH](N)C(=O)O

Biological target: Cytochrome P450 2C9 (Homo sapiens) (UniProt P11712)
Sequence (P11712 whole entry, looked up): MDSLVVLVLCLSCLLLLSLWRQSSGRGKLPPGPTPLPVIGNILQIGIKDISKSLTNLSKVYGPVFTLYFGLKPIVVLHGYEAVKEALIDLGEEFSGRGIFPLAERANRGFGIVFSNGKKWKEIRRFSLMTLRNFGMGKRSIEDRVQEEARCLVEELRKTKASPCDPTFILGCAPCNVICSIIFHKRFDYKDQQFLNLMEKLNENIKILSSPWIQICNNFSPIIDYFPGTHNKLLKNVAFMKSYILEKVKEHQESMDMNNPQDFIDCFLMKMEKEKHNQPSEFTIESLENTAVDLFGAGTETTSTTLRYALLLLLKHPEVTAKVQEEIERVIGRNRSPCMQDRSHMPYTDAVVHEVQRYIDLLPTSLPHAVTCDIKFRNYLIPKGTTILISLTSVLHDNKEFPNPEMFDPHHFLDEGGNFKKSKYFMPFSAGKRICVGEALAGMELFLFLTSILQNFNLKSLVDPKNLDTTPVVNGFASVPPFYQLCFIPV
Assay: Cytochrome P450 family 2 subfamily C member 9 (CYP2C9) small molecule antagonists: luciferase biochemical (cell-free) qHTS assay (AID 1645842); further: nearly all actives have a fitted effect of over 55% in size
Details: P450-Glo CYP2C9 enzyme assay, luciferin luminescence; series mostly up to 57.4 µM
How it was run: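 Luminescence, after 20 min with luciferin detection reagent, reflected CYP2C9 turnover during a 1 h NADPH-driven reaction at 37C. Enzyme-substrate mix contained 0.4% bovine serum albumin and was preincubated with compound 10 min at room temperature.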
Potency means the concentration at half of the fitted maximal effect.

Row | SMILES | Potency | activity change, negative = inhibition
1 | CCOC(=O)c1ccc(OCCN2C[C@H](O)[C@@H](O)[C@H](O)[C@H]2CO)cc1 | inactive | 
2 | CCC(CN)=C(c1ccccc1)c1ccccc1 | 11.5 µM (active) | 
3 | CCCC(=O)O[C@]1(C(=O)COC(=O)CC)CC[C@H]2[C@@H]3CCC4=CC(=O)CC[C@]4(C)[C@H]3[C@@H](O)C[C@@]21C | inactive | 
4 | Nc1ccc2cc3ccc(N)cc3nc2c1 | inactive | 
5 | CO[C@@]1(NC(=O)CSC[C@@H](N)C(=O)O)C(=O)N2C(C(=O)O)=C(CSc3nnnn3C)CS[C@@H]21 | inactive | 
6 | CN(C)C(=O)CNC(=O)Cc1ccccc1 | inactive | 
7 | CN(C)[C@@H]1C(=O)C(C(N)=O)=C(O)[C@@]2(O)C(=O)C3=C(O)c4c(O)cccc4C[C@H]3C[C@@H]12 | inactive | 
8 | NC(=O)NC1N=C([O][Al])NC1=O (stereo not drawn) | inactive | 
9 | CC1CCCCN1CCCOC(=O)c1ccc(OC2CCCCC2)cc1 (stereo not drawn) | inactive | 
10 | O=C(NN1CCCC1)NS(=O)(=O)c1ccc(Cl)cc1 | inactive | 
11 | O=C(CCOCCOCCOCCOCCC(=O)Nc1c(I)cc(I)c(C(=O)O)c1I)Nc1c(I)cc(I)c(C(=O)O)c1I | inactive | 
12 | C[C@H](N)C(=O)N[C@@H](C)C(=O)NC1[C@H]2CN(c3nc4c(cc3F)c(=O)c(C(=O)O)cn4-c3ccc(F)cc3F)C[C@@H]12 (stereo partly drawn) | inactive | 
13 | CC(C)C[C@H](NC(=O)CNC(=O)[C@H](Cc1ccc(O)cc1)NC(=O)[C@H](CO)NC(=O)[C@H](Cc1c[nH]c2ccccc12)NC(=O)[C@H](Cc1cnc[nH]1)NC(=O)[C@@H]1CCC(=O)N1)C(=O)N[C@@H](CCCN=C(N)N)C(=O)N1CCC[C@H]1C(=O)NCC(N)=O (stereo in doubt) | inactive | 
14 | CC(=O)OCC(=O)Nc1cc(C#N)cc(NC(=O)COC(C)=O)c1Cl | inactive | 
15 | O=C(O)C1CCC1 | inactive | 
16 | COCCOCC(OC)OC | inactive | 
17 | CCC[C@H](N[C@@H](C)C(=O)N1[C@H](C(=O)O)C[C@@H]2CCCC[C@@H]21)C(=O)OCC | inactive | 
18 | O=C(O)[C@@H](O)[C@H](O)[C@H](O)[C@@H](O)C(=O)O | inactive | 
19 | CCOC(=O)CN1CCCC1=O | inactive | 
20 | NCCCC(N)CC(=O)NCC1NC(=O)C(CO)NC(=O)C(N)CNC(=O)C(C2CCN=C(N)N2)NC(=O)C(=CNC(N)=O)NC1=O (stereo not drawn) (H-[Dap]S[Dap](ξβ3hOrn)[ΔAla(3-NHCONH2)][X10]; lactam 1-C; configuration not given here) |  | 7.44% [at 0.91 µM]
21 | CC(=O)N(CC(=O)N(C)C)c1ccccc1 | inactive | 
22 | CC(C)OC(=O)c1cc2c(OCC(O)CNC(C)(C)C)cccc2[nH]1 (stereo not drawn) | inactive | 
23 | CCCCCC1Nc2cc(C(F)(F)F)c(S(N)(=O)=O)cc2S(=O)(=O)N1 (stereo not drawn) | 1.95 µM (active) | 
